Common to all, as to conditions: treatment time: 24 h
The test system of assay [1] is A549-ACTB-RAB5A. As to the kind of experiment: lowest phenotypically active concentration; higher = less potent. An outline of the steps:
(§1)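 Fifteen reporter lines derived from A549, HepG2 and WPMY1 cells by gene editing, carrying BFP for segmentation plus GFP and RFP/FusionRed markers, were exposed to 0.3, 1, 3 or 9 µM for 24 h in four wells each and imaged live. Live-cell features from each well were normalised to solvent control wells. A well set counted as deviating when ≥3 of 4 wells lay beyond the 95th percentile of control Euclidean distances, and as reproducible when the median replicate Pearson correlation exceeded the 95th percentile of non-replicates. Phenotypic activity was assigned only when both criteria were met.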

In assay [2] the test system is A549-CANX-COX4. The assay is described as above. An outline of the steps: as §1
Assay [3] relates to A549-GM130-SQSTM1. Described as above. The method in brief:
as §1

The subject of assay [4] is A549-TP53BP1-CLTA. Described as above. An outline of the steps: as §1
Assay [5] concerns A549-TUBA1B-RELA. The assay is described as above. An outline of the steps:
as §1

For assay [6], the system named is HepG2-TP53BP1-CLTA. Described as above. The method in brief: as §1
In assay [7] the test system is A549-ACTB-RAB5A. The experiment in a line: phenotypically active (imaging signature differs from DMSO and reproducible) at any of 0.3-9 uM (binary (1 = active, 0 = inactive)); higher = active. The method in brief:
as §1

For assay [8], the system named is A549-CANX-COX4. Described as above. The method in brief:
as §1

Assay [9] relates to A549-GM130-SQSTM1. The description is as above. The method in brief:
as §1

The test system of assay [10] is A549-TP53BP1-CLTA. The description is as above. An outline of the steps:
as §1

Assay [11] relates to A549-TUBA1B-RELA. Described as above. The method in brief: as §1
Another assay relates to HepG2-ACTB-RAB5A. The assay is described as above. The method in brief:
as §1

The subject of another assay is HepG2-CANX-COX4. The assay is described as above. An outline of the steps: as §1
In the next assay the test system is HepG2-GM130-SQSTM1. The assay is described as above. An outline of the steps:
as §1

The test system of assay [12] is HepG2-TP53BP1-CLTA. Described as above. An outline of the steps: as §1
Another assay relates to HepG2-TUBA1B-RELA. The assay is described as above. An outline of the steps:
as §1

Another assay relates to WPMY1-CANX-COX4. The assay is described as above. The method in brief:
as §1

The next assay relates to WPMY1-GM130-SQSTM1. The assay is described as above. An outline of the steps:
as §1

The subject of the next assay is WPMY1-TP53BP1-CLTA. The assay is described as above. An outline of the steps: as §1
The subject of a further assay is WPMY1-TUBA1B-RELA. The description is as above. The method in brief:
as §1

As to `COc1cccc(-c2cc(F)ccc2[C@H]2Cc3nc(N)nc(C)c3C(=O)N2)n1`, the “lowest phenotypically active concentration” value in the assay on A549-ACTB-RAB5A [1], with A549-CANX-COX4 [2], in the assay with A549-GM130-SQSTM1 [3], in the assay with A549-TP53BP1-CLTA [4], in the assay with A549-TUBA1B-RELA [5] and with HepG2-TP53BP1-CLTA [6] was no more than 0.3 µM throughout. Further, the phenotypically active with A549-ACTB-RAB5A [7], with A549-CANX-COX4 [8], in the assay with A549-GM130-SQSTM1 [9], in the assay on A549-TP53BP1-CLTA [10], with A549-TUBA1B-RELA [11] and with HepG2-ACTB-RAB5A was 1 (active) in each case. The phenotypically active in the assay with HepG2-CANX-COX4, in the assay with HepG2-GM130-SQSTM1, in the assay on HepG2-TP53BP1-CLTA [12], with HepG2-TUBA1B-RELA, with WPMY1-CANX-COX4 and with WPMY1-GM130-SQSTM1 was 1 (active) in each case. The phenotypically active with WPMY1-TP53BP1-CLTA and in the assay on WPMY1-TUBA1B-RELA was 1 (active) throughout.

For `CC(=O)NC1=NN(C(C)=O)C(C)(c2ccccc2)S1` (stereo not given), the “lowest phenotypically active concentration” value with A549-ACTB-RAB5A [1] amounted to 3 µM; in the assay on A549-CANX-COX4 [2], 3 µM; with A549-GM130-SQSTM1 [3], 9 µM; in the assay on A549-TP53BP1-CLTA [4], 9 µM; with A549-TUBA1B-RELA [5], 3 µM; in the assay with HepG2-TP53BP1-CLTA [6], 3 µM. The phenotypically active with A549-ACTB-RAB5A [7], with A549-CANX-COX4 [8], in the assay with A549-GM130-SQSTM1 [9], with A549-TP53BP1-CLTA [10], with A549-TUBA1B-RELA [11] and with HepG2-ACTB-RAB5A was 1 (active) each time. Further, the phenotypically active with HepG2-CANX-COX4, with HepG2-GM130-SQSTM1, in the assay on HepG2-TP53BP1-CLTA [12], in the assay on HepG2-TUBA1B-RELA, in the assay with WPMY1-CANX-COX4 and in the assay with WPMY1-GM130-SQSTM1 was 1 (active) throughout. The phenotypically active in the assay with WPMY1-TP53BP1-CLTA and with WPMY1-TUBA1B-RELA was 1 (active) throughout.

As to `COc1cc(N2CCN(C)CC2)ccc1Nc1nccc(-c2cn(C)c3cnccc23)n1`, the “lowest phenotypically active concentration” value in the assay on A549-ACTB-RAB5A [1] was found to be 1 µM; with A549-CANX-COX4 [2] it was 9 µM; in the assay on A549-GM130-SQSTM1 [3], 3 µM; in the assay on A549-TP53BP1-CLTA [4] it was 1 µM; with A549-TUBA1B-RELA [5], 1 µM; in the assay on HepG2-TP53BP1-CLTA [6], 1 µM. The phenotypically active in the assay on A549-ACTB-RAB5A [7], in the assay on A549-CANX-COX4 [8], in the assay with A549-GM130-SQSTM1 [9], in the assay with A549-TP53BP1-CLTA [10], with A549-TUBA1B-RELA [11] and with HepG2-ACTB-RAB5A was 1 (active) in each case. The phenotypically active in the assay with HepG2-CANX-COX4, in the assay with HepG2-GM130-SQSTM1, in the assay with HepG2-TP53BP1-CLTA [12], in the assay on HepG2-TUBA1B-RELA, in the assay with WPMY1-CANX-COX4 and in the assay with WPMY1-GM130-SQSTM1 was 1 (active) each time. The phenotypically active in the assay with WPMY1-TP53BP1-CLTA and in the assay with WPMY1-TUBA1B-RELA was 1 (active) in each case.

On to `CN1c2ccccc2C(=O)N2CCc3c([nH]c4ccccc34)[C@H]21` [Evodiamine], for which the “lowest phenotypically active concentration” value was 1 µM in the assay with A549-ACTB-RAB5A [1]; 1 µM in the assay with A549-CANX-COX4 [2]; 1 µM in the assay with A549-GM130-SQSTM1 [3]; 3 µM in the assay with A549-TP53BP1-CLTA [4]; 1 µM with A549-TUBA1B-RELA [5]; 3 µM in the assay with HepG2-TP53BP1-CLTA [6]. Also, the phenotypically active in the assay with A549-ACTB-RAB5A [7], in the assay on A549-CANX-COX4 [8], with A549-GM130-SQSTM1 [9], in the assay on A549-TP53BP1-CLTA [10], with A549-TUBA1B-RELA [11] and in the assay with HepG2-ACTB-RAB5A was 1 (active) throughout. Also, the phenotypically active in the assay on HepG2-CANX-COX4, in the assay with HepG2-GM130-SQSTM1, in the assay with HepG2-TP53BP1-CLTA [12], in the assay on HepG2-TUBA1B-RELA, in the assay with WPMY1-CANX-COX4 and in the assay on WPMY1-GM130-SQSTM1 was 1 (active) in each case. Besides, the phenotypically active in the assay on WPMY1-TP53BP1-CLTA and with WPMY1-TUBA1B-RELA was 1 (active) each time.

As for `Oc1ccc(-c2nc(-c3ccc(F)cc3)c(-c3ccncc3)[nH]2)cc1`, the “lowest phenotypically active concentration” value with A549-ACTB-RAB5A [1] was 3 µM; with A549-CANX-COX4 [2] it was 3 µM; in the assay on A549-GM130-SQSTM1 [3], 9 µM; in the assay with A549-TP53BP1-CLTA [4], 1 µM; in the assay on A549-TUBA1B-RELA [5] it was 3 µM; with HepG2-TP53BP1-CLTA [6] it was 1 µM. Besides, the phenotypically active in the assay on A549-ACTB-RAB5A [7], with A549-CANX-COX4 [8], with A549-GM130-SQSTM1 [9], in the assay with A549-TP53BP1-CLTA [10], in the assay on A549-TUBA1B-RELA [11] and in the assay on HepG2-ACTB-RAB5A was 1 (active) in each case. Moreover, the phenotypically active with HepG2-CANX-COX4, with HepG2-GM130-SQSTM1, with HepG2-TP53BP1-CLTA [12], in the assay with HepG2-TUBA1B-RELA, in the assay on WPMY1-CANX-COX4 and with WPMY1-GM130-SQSTM1 was 1 (active) each time. The phenotypically active in the assay on WPMY1-TP53BP1-CLTA and with WPMY1-TUBA1B-RELA was 1 (active) throughout.

The values above are taken from the supplement of paper PMC7411054.
